In ChEMBL document CHEMBL1157539, “Thousands of chemical starting points for antimalarial lead identification” (Nature, 2010):

What was measured:
Assay type in all cases: functional
Plasmodium falciparum [1] = test: GSK_TCMDC: Inhibition of Plasmodium falciparum 3D7 in whole red blood cells, using parasite LDH activity as an index of growth. Test compounds present at 2uM
Plasmodium falciparum [2] = test: GSK_TCMDC: Inhibition of Plasmodium falciparum Dd2 in whole red blood cells, using parasite LDH activity as an index of growth. Test compounds present at 2uM
HepG2 = test: GSK_TCMDC: Percent inhibition of human HepG2 cell line. Test compounds present at 10uM.

Row | SMILES | Inhibition (Plasmodium falciparum [1]) [%] | Inhibition (Plasmodium falciparum [2]) [%] | Inhibition (HepG2) [%]
1 | CC(C)COc1ccc(Cl)cc1Cc1nc(-c2nc3ccc(CN4CCN(C)CC4)cc3[nH]2)co1.Cl | 100 | 57 | 5
2 | O=C1C(c2ccccc2)=C(Nc2ccc(OC(F)(F)F)cc2)c2ccccc21 | 96 | 96 | 18
3 | Cc1cc(C)c2nc(N3CCC(C(=O)NCCCN4CCC(N5CCCCC5)CC4)CC3)sc2c1 | 99 | 34 | 99
4 | O=C(NC1CCN(Cc2ccccc2O)C1)c1cccc(C(F)(F)F)c1.O=C(O)C(F)(F)F (stereo not given) | 98 | 62 | 0
5 | CC1(C)[C@H]2CC[C@@H](CNc3nc(NCCc4c[nH]cn4)nc(Nc4ccc(Oc5ccccc5)cc4)n3)[C@@H]1C2 | 99 | 86 | 2
6 | COc1ccc2ccccc2c1C=NN=c1cc[nH]c2ccc(F)cc12 | 87 | 10 | 11
7 | Cc1nc(NCc2ccccc2)cc(NCC(O)c2ccc(O)cc2)n1 (stereo not given) | 85 | 10 | 5
8 | O=C(C=Cc1ccc(Cl)c(Cl)c1)NCCCCCN1CCCC(CCCNC(=O)c2ccc3c(c2)OCO3)C1 (stereo not given) | 95 | 4 | 30
9 | OC(CNCc1ccccc1OCc1ccccc1)c1cccc(Br)c1 (stereo not given) | 100 | 97 | 0
10 | O=S(=O)(Nc1cccc(CCN2CCC(N3CCCCC3)CC2)c1)c1cccc2ccccc12 | 99 | 63 | 23
11 | O=C(O)C(F)(F)F.O=S(=O)(NCCN1CCCC1)c1ccc(-c2ccc(CNCc3ccccc3)cc2)cc1F | 83 | 39 | 35
12 | CC(C)(C)c1ccccc1OC(=O)c1ccccc1 | 95 | 2 | 0
13 | CN1CCCC(CN2CCN(Cc3ccc(-c4ccc(-c5nc6ccccc6[nH]5)s4)cc3)CC2)C1.O=C(O)C(F)(F)F (stereo not given) | 100 | 100 | 57
14 | O=C(/C=C/c1ccc(Cl)c(Cl)c1)NCCCCCN1CCCC(CNC(=O)c2sc3ccccc3c2Cl)C1 (stereo not given) | 98 | 0 | 42
15 | Cc1cc2c(cc1C(F)(F)F)N(C(=O)Nc1cnc(OCCN(C)C)c(C(F)(F)F)c1)CC2 | 88 | 25 | 28
16 | CCN(CCCN1CCCCC1)c1cc(C)nc(Nc2ccc(C)cc2Cl)n1.O=C(O)C(F)(F)F | 93 | 25 | 44
17 | Cc1cccc(-c2nc(Nc3ccncc3)c3cc(N(C)C)ccc3n2)n1 | 98 | 63 | 5
18 | CCNC(C)(C)CN(Cc1ccc(-c2ccc(C(F)(F)F)cc2)cc1)C(=O)Cn1c(CCc2cccc(F)c2F)nc(=O)c2ccccc21.O=C(O)C(O)C(O)C(=O)O | 97 | 70 | 47
19 | COc1ccc(-c2cnc3[nH]cc(-c4ccncc4)c3c2)cc1OC | 98 | 97 | 52
20 | Cc1cccc2nc(-c3ccc(-c4ccc(NC(=O)C5CCN(C)CC5)cc4)cc3)[nH]c12 | 100 | 92 | 28

Row | SMILES | Inhibition (Plasmodium falciparum [1]) [%] | Inhibition (Plasmodium falciparum [2]) [%] | Inhibition (HepG2) [%]
21 | CC(C)(C)NC(=O)c1ccc(Oc2ccc(OC(F)(F)F)cc2)c(NC(=O)C(C)(C)C)c1 | 89 | 2 | 0
22 | Cc1cc(F)ccc1[C@H]1CNCCN1C(=O)N(C)C(C)(C)c1cc(C(F)(F)F)cc(C(F)(F)F)c1.Cl | 100 | 100 | 24
23 | CC(C)Sc1nc2c(c(=O)n1CCc1ccccc1)C1(CCCCC1)Cc1ccccc1-2 | 92 | 5 | 8
24 | O=C(Nc1ccc(Cl)c(Cl)c1)C1CCC(=O)N1[C@@H](Cc1ccccc1)C(=O)NCCc1ccc(Cl)cc1 (stereo not given in full) | 95 | 0 | 3
25 | Cc1ccc(Nc2nc3cc(N(C)c4ccnc(Nc5cccc(CS(C)(=O)=O)c5)n4)ccc3o2)cc1.O=C(O)C(F)(F)F | 90 | 16 | 0
26 | O=C(NCc1ccc(C(=O)NC2CCCCCC2)cc1)c1ccc(O)c(-c2ccc(Cl)c(Cl)c2)c1 | 83 | 21 | 0
27 | CN(C)Cc1c(O)ccc2[nH]c(-c3ccc(OC(F)(F)F)cc3)nc12 | 100 | 97 | 24
28 | CCN(CC)CCN1C(=O)c2oc3ccc(F)cc3c(=O)c2C1c1cccc(Cl)c1 (stereo not given) | 99 | 93 | 0
29 | COc1ccc(-c2nonc2NC(=O)c2cccc(C)c2)cc1OC | 97 | 8 | 24
30 | O=C(Cc1c[nH]cn1)Nc1ccc(-c2ccc(-c3nc4ccccc4[nH]3)s2)cc1 | 90 | 34 | 44
31 | COc1ccc(-c2cnc3ccc(NC4CCC(O)CC4)nn23)cn1 (stereo not given) | 98 | 73 | 54
32 | CCc1ccc(NC(=O)c2cccc(CN3CCCN(Cc4ccc(OC)cc4)CC3)c2)cc1.O=C(O)C(F)(F)F | 97 | 0 | 35
33 | CC1(C)CNCc2cc(NC(=O)/C=C/c3ccc(Cl)cc3)ccc21.Cl | 82 | 26 | 23
34 | O=C(O)C(F)(F)F.Oc1ccc(CCNc2nc(NCCCOc3cc(CN4CCCCC4)ccc3F)nc(N3CCNCC3)n2)cc1 | 100 | 0 | 30
35 | CCOC(=O)c1ccc(NC(=O)N(Cc2ccc(-c3cccc(CN4CCNCC4)c3)cc2)C2CCN(Cc3ccccc3)CC2)cc1.O=C(O)C(F)(F)F | 100 | 55 | 19
36 | COc1cc(OC)nc(-c2cccc(NC(=O)c3ccc4c(=O)n(CCN5CCCCC5)cnc4c3)c2)n1 | 100 | 86 | 11
37 | CC(C)(C)OC(=O)/C=C(\C(=O)OCc1ccc([N+](=O)[O-])cc1)c1csc(NC(c2ccccc2)(c2ccccc2)c2ccccc2)n1 | 96 | 97 | 2
38 | COc1ccc2c(c1)CC(NCc1ccc(-c3ccc4nc[nH]c4c3)cc1)C2.O=C(O)C(F)(F)F (stereo not given) | 100 | 71 | 30
39 | CC(=O)Nc1ccc(CN(Cc2ccc(C)cc2)Cc2cccc(Oc3ccccc3)c2)cc1 | 84 | 87 | 34
40 | O=C(c1ccccc1)N1COCC(CCN2CCC(N3CCCC3)CC2)(c2ccc(Cl)c(Cl)c2)C1 (stereo not given) | 83 | 9 | 18

Row | SMILES | Inhibition (Plasmodium falciparum [1]) [%] | Inhibition (Plasmodium falciparum [2]) [%] | Inhibition (HepG2) [%]
41 | CCN(CC)c1nc(N)c2c(N)nc3c(c2c1C#N)C(=O)CN3Cc1ccccc1 | 96 | 96 | 26
42 | O=C(Nc1ccc(C(F)(F)F)cc1)c1ccc(S(=O)(=O)NC2CCN(CC3CCCCC3)CC2)cc1.O=C(O)C(F)(F)F | 100 | 20 | 30
43 | CC(C)CC(NC(=O)c1cc2ccccc2s1)C(=O)N1CCCCCC1c1ccc(C(C)(C)C)cc1 (stereo not given) | 91 | 39 | 23
44 | CCCCNC[C@@H](O)[C@H](Cc1ccccc1)NC(=O)c1cc2c3c(c1)c(CC)cn3CCS(=O)(=O)N2C.O=CO | 99 | 98 | 0
45 | O=C(c1ccc(F)c2ccccc12)N1CCc2cc3nccc(N4CCN5CCC[C@H]5C4)c3cc21 | 90 | 54 | 0
46 | Cc1cc(=NN=Cc2ccc(Cl)cc2)c2ccc(F)cc2[nH]1 | 100 | 87 | 6
47 | Cc1nnsc1C(=O)Nc1cccc(-c2ccc(-c3nc4cc(C(F)(F)F)ccc4[nH]3)cc2)c1 | 99 | 97 | 62
48 | CC(C)[C@H]1CC[C@H](C)C[C@@H]1OC(=O)N[C@@H](Cc1ccc(O)cc1)C(=O)NC1CCN(Cc2ccc(OCCCN(C)C)cc2)C1 (stereo not given in full) | 99 | 64 | 27
49 | Cc1cc(N(C)C)nc(Nc2ccc(NC(=O)c3c(F)cccc3Cl)cc2)n1 | 90 | 36 | 15
50 | COc1ccc(-c2cccc(NC(=O)c3ccc(Cl)cc3)c2)cc1CNC(C)C.O=C(O)C(F)(F)F | 100 | 44 | 53
51 | Cc1cc(NC2CCCC2)nc(Nc2ccccc2F)n1 | 97 | 53 | 24
52 | CCN(CC)c1ccc(C=CC(=O)NCCN2CCC(N(C)C3CCCCC3C)CC2)cc1 (stereo not given) | 88 | 18 | 29
53 | Cl.Cn1ncc2c3c(CCN4CCC(NCc5cc6c(cn5)OCC6)CC4)c(Cl)cnc3ccc21 | 94 | 0 | 4
54 | O=C(Cn1c(CCc2cccc(F)c2F)cc(=O)c2ccccc21)N(Cc1ccc(-c2ccc(C(F)(F)F)cc2)cc1)C1CCN(CCO)CC1.O=C(O)C(O)C(O)C(=O)O | 91 | 84 | 82
55 | Oc1ccc(Nc2nc(NCc3ccco3)c3ccccc3n2)cc1 | 100 | 78 | 7
56 | N#Cc1ccc(-c2ccc(C(=O)NCCCCN3CCC(c4cc(Br)c5c(c4O)CCCC5)CC3)cc2)cc1 | 100 | 50 | 93
57 | O=C(Nc1ccc([N+](=O)[O-])cc1O)Nc1ccccc1Oc1ccccc1 | 92 | 1 | 45
58 | O=C(N1CCN(c2ccnc3cc4c(cc23)N(Cc2ccccc2)CC4)CC1)C(F)(F)F | 100 | 100 | 8
59 | CCOc1ccc(-c2nonc2NC(=O)c2ccc(OC(C)C)cc2)cc1OCC | 100 | 100 | 13
60 | COc1ccccc1CCNc1nc(C)cc(N[C@@H](Cc2ccccc2)C(=O)NCCCOC(C)C)n1.O=C(O)C(F)(F)F | 99 | 32 | 10
